This is an account of results in PubChem BioAssay (NCATS).

The nature of test [1]: Quantitative High-Throughput drug screen in 47 multiple myeloma cell lines against the NCATS MIPE library collection: OCIMY7_PLB cell viability assay (AID 1918987). Further: nearly all actives have a fitted effect of over 65% in size. To be noted: OCI-MY7 myeloma viability, CellTiter-Glo ATP, 48 h; series mostly up to 45.8 µM. From the text:
(§1) PI: Beverly A. Mock Ph.D.
(§2) Laboratory of Cancer Biology and Genetics,
(§3) Center for Cancer Research, National Cancer Institute,
(§4) National Institute of Health, Bethesda, Maryland
(§5) Drug resistance and disease progression are common in multiple myeloma (MM) patients, underscoring the need for new therapeutic combinations. […] We hypothesized that effective combinations would reduce MYC expression and enhance p16 activity. […] These preclinical data identify potentially useful drug combinations for evaluation in drug-resistant MM and reveal potential mechanisms of combined drug sensitivity.
(§6) Described herein is the primary MIPE qHTS used to cherrypick compounds. Validated compounds were then further tested for potential synergistic activiy.
(§7) [1] Peat TJ, Gaikwad SM, Dubois W, Gyabaah-Kessie N, Zhang S, Gorjifard S, Phyo Z, Andres M, Hughitt VK, Simpson RM, Miller MA, Girvin AT, Taylor A, Williams D, D'Antonio N, Zhang Y, Rajagopalan A, Flietner E, Wilson K, Zhang X, Shinn P, Klumpp-Thomas C, McKnight C, Itkin Z, Chen L, Kazandijian D, Zhang J, Michalowski AM, Simmons JK, Keats J, Thomas CJ, Mock BA. Drug combinations identified by high-throughput screening promote cell cycle transition and upregulate Smad pathways in myeloma. Cancer Lett. 2023 Aug 1;568:216284. doi: 10.1016/j.canlet.2023.216284. Epub 2023 Jun 24. PMID: 37356470; PMCID: PMC10408729.
(§8) SEQUENCE No. (e.g., 1, 2, 3, etc.); […] (e.g., Cells, Incubation, Reagent, etc.); VALUE and DESCRIPTION.
(§9) 1; Cells; 5 uL; white, solid bottom 1536-well Greiner assay plate.
(§10) 2; Compounds; 23 nL; Kalypsis pin tool (Wako USA) equipped with a 1536-well pin head to transfer to the assay plates.
(§11) 3; Incubation; 48 hours; 37C incubation.
(§12) 4; Reagent;5uL; CellTiter Glo (Promega).
(§13) 5; Detector; 425V; Luminescence; Viewlux PerkinElmer.
(§14) NOTES (numbers refer to Sequence numbers above)
(§15) 1. The cell-based screening methods employed in this study were like those previously published. Briefly, the corresponding myeloma cell lines were screened in 1,536-well plates with 500 cells, 5-uL per well for inhibition of cell viability (assessed by measuring ATP levels with CellTiterGlo).
(§16) 2. NCATS MIPE 4.0 library of approved and investigational drugs were added using the Kalypsis pin tool. Wells treated with DMSO only for 100% viability and media only for 0% viability were used as controls.
(§17) 3. The assay plates were covered and incubated for 48 hours in a 37C, 5% CO2 incubator with controlled humidity.
(§18) 4. After 48 hours, CellTilter-GloTM luminescent substrate mix (Promega) reagent was added to the assay plate and plates we incubated for 5 min at room temperature.
(§19) 5. Signal was measured as median relative luminescence units on a ViewLux (PerkinElmer) multiplate reader.
(§20) [1] Heske CM, Davis MI, Baumgart JT, Wilson K, Gormally MV, Chen L, Zhang X, Ceribelli M, Duveau DY, Guha R, Ferrer M, Arnaldez FI, Ji J, Tran HL, Zhang Y, Mendoza A, Helman LJ, Thomas CJ. Matrix Screen Identifies Synergistic Combination of PARP Inhibitors and Nicotinamide Phosphoribosyltransferase (NAMPT) Inhibitors in Ewing Sarcoma. Clin Cancer Res. 2017 Dec 1;23(23):7301-7311. doi: 10.1158/1078-0432.CCR-17-1121. Epub 2017 Sep 12. PMID: 28899971; PMCID: PMC6636827.

A short description of test [2]: Quantitative High-Throughput drug screen in 47 multiple myeloma cell lines against the NCATS MIPE library collection: OCIMY5_PLB cell viability assay (AID 1918988). Further: nearly all actives have a fitted effect of over 65% in size. To be noted: OCI-MY5 myeloma viability, ATP luminescence, 48 h; series mostly up to 45.8 µM. An outline of the steps: (§21)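 Cells were exposed to library compounds for 48 hours, after which ATP was measured by CellTiter-Glo. Signal was taken as median relative luminescence units.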

Test [3] can be described thus: Quantitative High-Throughput drug screen in 47 multiple myeloma cell lines against the NCATS MIPE library collection: U266_ATCC cell viability assay (AID 1919864). Further: nearly all actives have a fitted effect of over 35% in size. To be noted: U266 myeloma viability, CellTiter-Glo ATP luminescence, 48 h; series mostly up to 45.8 µM. An outline of the steps:
as §21

Test [4] is described as follows: Quantitative High-Throughput drug screen in 47 multiple myeloma cell lines against the NCATS MIPE library collection: XG1_PLB cell viability assay (AID 1919866). Further: nearly all actives have a fitted effect of over 35% in size. To be noted: CellTiter-Glo ATP, 48 h; series mostly up to 45.8 µM. An outline of the steps:
as §21
(In general: ATP-based viability assays read luminescence as a measure of living cells.)

The nature of test [5]: Quantitative High-Throughput drug screen in 47 multiple myeloma cell lines against the NCATS MIPE library collection: VP6_DJ cell viability assay (AID 1919867). Further: nearly all actives have a fitted effect of over 40% in size. To be noted: ATP luminescence, 48 h; series mostly up to 45.8 µM. In short, it runs like this: as §21
A short description of test [6]: Quantitative High-Throughput drug screen in 47 multiple myeloma cell lines against the NCATS MIPE library collection: PE2_PLB cell viability assay (AID 1919869). Further: nearly all actives have a fitted effect of over 35% in size. To be noted: PE2_PLB myeloma cells viability, ATP luminescence, 48 h; series mostly up to 45.8 µM. An outline of the steps:
as §21

Test [7] in a line: Quantitative High-Throughput drug screen in 47 multiple myeloma cell lines against the NCATS MIPE library collection: KMS34_JCRB cell viability assay (AID 1918985). Further: nearly all actives have a fitted effect of over 40% in size. To be noted: KMS34 myeloma viability, CellTiter-Glo ATP luminescence, 48 h; series mostly up to 45.8 µM. In short, it runs like this:
as §21

Test [8] is described as follows: Quantitative High-Throughput drug screen in 47 multiple myeloma cell lines against the NCATS MIPE library collection: UTMC2_PLB cell viability assay (AID 1919868). Further: nearly all actives have a fitted effect of over 55% in size. To be noted: CellTiter-Glo ATP luminescence, 48 h; series mostly up to 45.8 µM.
Source text: as §1, §2, §3, §4, §5, §6, §7, §8, §9, §10, §11, §12, §13, §14, §15, §16, §17, §18, §19, §20

A short description of test [9]: Quantitative High-Throughput drug screen in 47 multiple myeloma cell lines against the NCATS MIPE library collection: L363_DSMZ cell viability assay (AID 1918984). Further: nearly all actives have a fitted effect of over 40% in size. To be noted: L363 myeloma viability, CellTiter-Glo ATP luminescence, 48 h; series mostly up to 45.8 µM. In short, it runs like this:
as §21

The nature of test [10]: Quantitative High-Throughput drug screen in 47 multiple myeloma cell lines against the NCATS MIPE library collection: SKMM1_PLB cell viability assay (AID 1919863). Further: nearly all actives have a fitted effect of over 35% in size. To be noted: SKMM1 myeloma viability, CellTiter-Glo ATP, 48 h; viability: stronger effect = lower value. An outline of the steps: as §21

Inconclusive results are not listed. Values without a mark were called inactive. Active and inactive are the calls of the source. The call rests on the fitted dose curve; in most records, active means well fitted cell-killing curve with a large enough effect; inconclusive means small, poorly fitted or top-dose-only effect, or effect the other way; inactive means no such curve, though single readings can be large or run the other way.
Potency means the concentration at half of the fitted maximal effect.

For the compound `C[C@](O)(CS(=O)(=O)c1ccc(F)cc1)C(=O)Nc1ccc(C#N)c(C(F)(F)F)c1`, the Potency in test [1] was 0.469 µM (active); in test [2], 0.372 µM (active); in test [3] it was 0.935 µM (active); in test [4], 0.418 µM (active); in test [5], 0.662 µM (active); in test [6] it was 0.662 µM (active).

As for `CC(C)C[C@H](CN)CC(=O)O`, the Potency entry in test [7], in test [4] and in [6] was “inactive” in each case.

Consider `CCC1(c2ccc(N)cc2)CCC(=O)NC1=O` (centres undefined), for which the Potency result in [7], in test [2], in test [4], in test [8] and in test [6] was “inactive” in each case. Further, the Potency in test [3] was 1.32 µM (active).

`O=P1(N(CCCl)CCCl)NCCCO1` (centres undefined): the Potency was 10.5 µM (active) in test [9] and 14.8 µM (active) in test [4]. For the same compound, in test [5], the Potency entry was “inactive”.

`CN1C(=O)COc2c(C(=O)NC3CN4CCC3CC4)cc(Cl)cc21` (centres undefined): the viability in test [10] is 152%. The Potency entry in [3], in [4] and in [5] was “inactive” throughout.

`O=C(O)CCCc1ccc(N(CCCl)CCCl)cc1`: the Potency in test [1] was 4.69 µM (active); in test [4], 16.6 µM (active); in [8], 18.7 µM (active). The Potency result in test [2], in [3] and in test [6] was “inactive” throughout.

Turning to `CC(C)c1cccc(C(C)C)c1O`, the Potency result in [7], in test [3], in test [4], in [5], in test [8] and in test [6] was “inactive” each time. Besides, the viability in [10] is 119%.

Turning to `C[C@]12CCC(=O)C=C1CC[C@@H]1[C@H]3CC[C@](C)(O)[C@@]3(C)CC[C@@H]12`, the Potency in test [1] is 30.3 µM (active); in [2], 48.1 µM (active); in [10], 30.3 µM (active); in [3], 38.2 µM (active). Further, in test [8], the Potency entry is “inactive”.

Consider `CC(NC(C)(C)C)C(=O)c1cccc(Cl)c1` (centres undefined), for which the Potency result in test [7] and in test [6] was “inactive” in each case. Besides, in test [2], the Potency is 13.2 µM (active). In addition, the viability in test [10] was 112%.

For the compound `CN1C(=O)CCS(=O)(=O)C1c1ccc(Cl)cc1` (centres undefined), the Potency result in test [9], in test [7], in test [1], in test [2], in test [3] and in [5] was “inactive” in each case. Moreover, in test [6], the Potency entry was “inactive”. Also, in test [10], the viability was 109%. For the same compound, the Potency in [4] was 16.6 µM (active).

Consider `C[C@]12CC[C@@H]3c4ccc(OC(=O)N(CCCl)CCCl)cc4CC[C@H]3[C@@H]1CC[C@@H]2OP(=O)(O)O`, for which the Potency entry in test [9], in test [7], in [4] and in test [6] was “inactive” in each case.

As for `COc1cc(OC)c(OC)cc1C=O`, the Potency entry in [9], in test [7], in test [2], in [5], in test [8] and in [6] was “inactive” in each case.

Consider `C[C@]12CC[C@H]3[C@@H](CC[C@@]45O[C@H]4C(O)=C(C#N)C[C@]35C)[C@H]1CC[C@H]2O`, for which the Potency entry in [9], in test [4], in [8] and in [6] was “inactive” throughout. Also, the Potency in test [7] is 16.6 µM (active); in [1], 5.26 µM (active).

Broadly, the viability is a read-out of living cells in per cent, often relative to untreated cells.
